Compounds with a hit are over-represented: about 2.4% of the library has one in this group of screens.
ANO1 activ = activators or potentiators of mouse TMEM16A chloride channel; HEK293 TMEM16A/YFP-H148Q/I152L, iodide quench fluorescence; active compounds read low; hit rate 0.3% among 340,000; B-score at 10 µM; Q8BHY3;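 active means fluorescence-ratio B-score plate-corrected deviation score at least 3 library SD below zero, with starting fluorescence score within 5 deviations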;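 further: channel opened by trigger with iodide after compound preincubation; score built on the fluorescence ratio of max minus min over baseline; more negative score means more quench and so TMEM16A activation or potentiation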
TMEM16A inh = inhibitors of mouse TMEM16A calcium-activated chloride channel | HEK293 TMEM16A/YFP iodide influx fluorescence, ionomycin | normalized B-score (activity score, 25-100; higher = stronger inhibition) at 10 µM | hit rate 1.2% among 310,000;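 active means ratio plate-corrected score three or more library SD toward inhibition, starting fluorescence score within five deviations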;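 further: score derived from kinetic fluorescence span divided by baseline fluorescence per well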
CRFBP-R2 block = blocks CRF-induced signaling of the CRF-BP/CRF-R2 complex | HEK293 CRF-R2/CRF-BP, CRF-induced calcium fluorescence | inhibition, % at 11.8 µM | hit rate 0.59% among 350,000 | AID 588475;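 active means inhibition of the ligand-induced calcium signal above about 50% at the single tested concentration, limit read from the data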
cardiac RTF act = cardiac RTF calcium sensitization; IANBD-labeled TnC RTF fluorescence at EC20 calcium; 0% EC20 calcium, 100% full calcium; activation, % at 7.2 µM; hit rate 0.24% among 340,000;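 active means activation above the mean over all tested compounds plus 3 SD, cut at about 30% in these data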;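 further: rise in fluorescence read as greater calcium sensitivity of cardiac thin filaments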
RTF Ca sens inh = cardiac RTF calcium desensitization; P19429+P45379; IANBD-labeled cardiac RTF, Ca2+ fluorescence; inhibition, % at 7.15 µM; hit rate 0.12% among 340,000; AID 493244;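 active means inhibition above the mean inhibition of all tested compounds plus 3 SD, cut at about 17% in these data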;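 further: assay run at fixed EC70 calcium of 1.6 mM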
CRFBP-R2 agonist = agonists of human CRF-binding protein/CRF-R2 receptor complex; HEK293 CRF-R2/CRF-BP, calcium dye fluorescence (FLIPR); percent of saturating CRF peptide response; activation, % at 13.2 µM; hit rate 0.46% among 350,000;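 active means activation of at least 50%, plus an integration ratio under a set limit after plate pattern correction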;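 further: plate controls were neutral control wells without compound for no effect and CRF at EC100 for full effect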
TMEM16A reconf = TMEM16A (mouse) chloride channel inhibition, re-confirmation; AID 652189; hit rate 39% among 2,300; HEK293 TMEM16A/YFP-H148Q, iodide quench fluorescence; ionomycin added to raise cell calcium; inhibition, % at 10 µM; shares compounds with TMEM16A inh;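 active means mean duplicate percent inhibition, scaled so buffer wells are 0 and the reference blocker 100, over three buffer SD above buffer mean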
HEK293 Ca mobil = counter-screen for TMEM16A inhibitors: effect on calcium mobilization. AID 652231. shares compounds with TMEM16A inh. TMEM16A/YFP HEK293, Fluo4 calcium mobilization. hit rate 2% among 2,300. calcium response (% of ionomycin), % at 10 µM;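 active means duplicate-averaged calcium signal over 20% of the ionomycin maximum, relative to buffer baseline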;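 further: each well's signal is peak minus trough fluorescence divided by its pre-addition baseline; 0% = buffer wells and 100% = ionomycin wells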
YFP-HEK293 quench = parental YFP-HEK293 iodide quench counter-screen activity; shares compounds with TMEM16A inh; ionomycin; YFP ratio F(max-min)/F0 at 10 µM; 2,300 tested, under 10 active;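 active means yellow fluorescent protein signal ratio exceeding the buffer control mean by over 5 SD of those controls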;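 further: ratio is mean of duplicate wells from kinetic YFP trace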
ClC-1 rat inh = blocks the rat ClC-1 voltage-dependent chloride channel | 2,300 tested, under 10 active | shares compounds with TMEM16A inh | CHO ClC-1-YFP, iodide influx fluorescence quench; iodide control reads 0, buffer control 100 | ratio percent, % at 10 µM;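 active means duplicate-mean ratio percent above the mean of iodide-only control wells, which defines zero, plus 5 of their SD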;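 further: higher percent means stronger block of ClC-1 iodide influx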
* hit, by the source's call.

Results for Cc1nn(CC(O)COc2ccc3c(c2)CCC3)c(C)c1Br (configuration not stated) ?
ANO1 activ: inactive; TMEM16A inh: inactive; CRFBP-R2 block: -15; cardiac RTF act: -2; RTF Ca sens inh: -5; CRFBP-R2 agonist: 0

How did CCC1Sc2ccccc2N(CC(=O)NCCC2=CCCCC2)C1=O (configuration not stated) do in these assays?
ANO1 activ: inactive; TMEM16A inh: inactive; CRFBP-R2 block: -32; cardiac RTF act: 1; RTF Ca sens inh: -3; CRFBP-R2 agonist: -2; TMEM16A reconf: inactive; HEK293 Ca mobil: inactive; YFP-HEK293 quench: -0.71; ClC-1 rat inh: -2

What do the screens show for `Cc1ccc(C)c(NC(=O)CSc2nnc(-c3ccccc3)o2)c1`?
ANO1 activ: inactive; TMEM16A inh: 100*; CRFBP-R2 block: 21; cardiac RTF act: 4; RTF Ca sens inh: -2; CRFBP-R2 agonist: -3; TMEM16A reconf: inactive; HEK293 Ca mobil: inactive; YFP-HEK293 quench: -0.99; ClC-1 rat inh: -8

Results for C=CCn1c(C)cc(C(=O)CSc2nc3ccccc3[nH]2)c1C ?
ANO1 activ: inactive; TMEM16A inh: 25*; CRFBP-R2 block: -66; cardiac RTF act: -3; RTF Ca sens inh: -6; CRFBP-R2 agonist: -2; TMEM16A reconf: 43%*; HEK293 Ca mobil: inactive; YFP-HEK293 quench: -0.97; ClC-1 rat inh: -20

Results for CC(=O)NCCC(Cc1ccccc1)c1ccco1 (configuration not stated) ?
ANO1 activ: inactive; TMEM16A inh: 100*; CRFBP-R2 block: -3; cardiac RTF act: -3; RTF Ca sens inh: -8; CRFBP-R2 agonist: -2; TMEM16A reconf: inactive; HEK293 Ca mobil: inactive; YFP-HEK293 quench: -0.87; ClC-1 rat inh: -10

Results for COc1cccc(CNC(=O)Nc2cccs2)c1 ?
ANO1 activ: inactive; TMEM16A inh: inactive; CRFBP-R2 block: 4; cardiac RTF act: 2; RTF Ca sens inh: -2; CRFBP-R2 agonist: -4

How did COc1cc2ncnc(Nc3ccc4c(c3)OCO4)c2cc1OC do in these assays?
ANO1 activ: inactive; TMEM16A inh: inactive; CRFBP-R2 block: 15; cardiac RTF act: 0; RTF Ca sens inh: -5; CRFBP-R2 agonist: -4; TMEM16A reconf: inactive; HEK293 Ca mobil: inactive; YFP-HEK293 quench: -0.89; ClC-1 rat inh: -4

What do the screens show for `CC(C)CC(=O)N/C(N)=N/c1nc2ccccc2o1`?
ANO1 activ: inactive; TMEM16A inh: inactive; CRFBP-R2 block: 7; cardiac RTF act: -9; RTF Ca sens inh: -1; CRFBP-R2 agonist: 0

What do the screens show for `O=c1cc(-c2ccccc2Cl)oc2c(NS(=O)(=O)c3cccs3)ccc(O)c12`?
ANO1 activ: inactive; TMEM16A inh: 25*; CRFBP-R2 block: 0; cardiac RTF act: 6; RTF Ca sens inh: 2; CRFBP-R2 agonist: -1; TMEM16A reconf: 27%*; HEK293 Ca mobil: inactive; YFP-HEK293 quench: -0.99; ClC-1 rat inh: -4

What do the screens show for `N#Cc1ccc(CN2CCN(CC(=O)NCCc3ccc(Cl)cc3Cl)CC2)cc1`?
ANO1 activ: inactive; TMEM16A inh: inactive; CRFBP-R2 block: 6; cardiac RTF act: -5; RTF Ca sens inh: -6; CRFBP-R2 agonist: 0

Results for Cc1cccc2cc3c(N)c(C(=O)Nc4ccc(N5CCOCC5)cc4)sc3nc12 ?
ANO1 activ: inactive; TMEM16A inh: inactive; CRFBP-R2 block: -22; cardiac RTF act: -1; RTF Ca sens inh: -6; CRFBP-R2 agonist: 0; TMEM16A reconf: inactive; HEK293 Ca mobil: inactive; YFP-HEK293 quench: -1.1; ClC-1 rat inh: 0

What do the screens show for `CCOc1ccc(Nc2cc(Nc3ccccc3OCC)nc(C=C(C#N)C#N)n2)cc1`?
ANO1 activ: inactive; TMEM16A inh: inactive; CRFBP-R2 block: -9; cardiac RTF act: -3; RTF Ca sens inh: -11; CRFBP-R2 agonist: 2; TMEM16A reconf: inactive; HEK293 Ca mobil: inactive; YFP-HEK293 quench: -1.3; ClC-1 rat inh: -2

What do the screens show for `CCCN(CC(=O)c1cc(C)n(C)c1C)S(=O)(=O)c1cccc(C(F)(F)F)c1`?
ANO1 activ: inactive; TMEM16A inh: 100*; CRFBP-R2 block: 11; cardiac RTF act: -1; RTF Ca sens inh: -5; CRFBP-R2 agonist: 1; TMEM16A reconf: inactive; HEK293 Ca mobil: inactive; YFP-HEK293 quench: -0.85; ClC-1 rat inh: -6

What do the screens show for `CC1CN(C(=O)COC(=O)c2ccc(Cl)c(S(=O)(=O)N3CCCCC3)c2)CC(C)O1` (configuration not stated)?
ANO1 activ: inactive; TMEM16A inh: inactive; CRFBP-R2 block: 9; cardiac RTF act: 3; RTF Ca sens inh: -11; CRFBP-R2 agonist: 2

What do the screens show for `C[C@H]1CN([C@@H](C)CO)C(=O)c2cc(C#Cc3ccccn3)cnc2O[C@@H]1CN(C)Cc1ccccc1`?
CRFBP-R2 block: 0; CRFBP-R2 agonist: 0

How did COc1ccc(C)cc1S(=O)(=O)N1CCCCC1 do in these assays?
ANO1 activ: inactive; TMEM16A inh: inactive; CRFBP-R2 block: 4; cardiac RTF act: -2; RTF Ca sens inh: -8; CRFBP-R2 agonist: -2

Results for CNc1snc(C)c1C(=O)OC(C)C(=O)Nc1cccc(OC)c1 (configuration not stated) ?
ANO1 activ: inactive; CRFBP-R2 block: 4; cardiac RTF act: 5; RTF Ca sens inh: -3; CRFBP-R2 agonist: 0

How did Cc1cccc(OCC(=O)Nc2nc3ccc([N+](=O)[O-])cc3s2)c1 do in these assays?
ANO1 activ: inactive; TMEM16A inh: 25*; CRFBP-R2 block: 18; cardiac RTF act: 4; RTF Ca sens inh: -19; CRFBP-R2 agonist: 3; TMEM16A reconf: inactive; HEK293 Ca mobil: inactive; YFP-HEK293 quench: -0.96; ClC-1 rat inh: 2

What do the screens show for `COc1ccccc1OCc1ccc(C(=O)Nc2ccncc2)o1`?
ANO1 activ: inactive; TMEM16A inh: 100*; CRFBP-R2 block: -7; cardiac RTF act: -1; RTF Ca sens inh: -8; CRFBP-R2 agonist: -1; TMEM16A reconf: 34%*; HEK293 Ca mobil: inactive; YFP-HEK293 quench: -0.84; ClC-1 rat inh: -7

From PubChem
